Screening data (PubChem BioAssay)
Rows were chosen to be rich in hits. Some 0.24% of all compounds tested hit in one or more screens of this group.
NPYLR7 agonist: agonists of mosquito NPYLR7 receptor, primary screen, cell-based, Aedes aegypti, calcium fluorescence, mosquito biting behavior; HEK293T NPYLR7/Galpha15, GCaMP6s calcium fluorescence; activation, % at 10 µM; Aedes aegypti neuropeptide Y-like receptor 7 (NPYLR7); 270,000 compounds, 0.15% hits; in the data active = activation above about 40%
hcGAS lum: Primary biochemical luminescence assay for human cyclic GMP-AMP synthase inhibitors; inhibition, % at 12.5 µM; recombinant h-cGAS, ATP depletion, Kinase-Glo luminescence; Q8N884; AID 1259398, 2018; 290,000 compounds, 0.081% hits
mcGAS inh: cyclic GMP-AMP synthase inhibitors, mouse, primary biochemical chemiluminescence; Q8C6L5; recombinant cGAS, Kinase-Glo ATP depletion luminescence; inhibition, % at 12.5 µM; 160,000 compounds, 0.15% hits; AID 1259399, 2018
Target sequence (Q8C6L5 whole entry, looked up): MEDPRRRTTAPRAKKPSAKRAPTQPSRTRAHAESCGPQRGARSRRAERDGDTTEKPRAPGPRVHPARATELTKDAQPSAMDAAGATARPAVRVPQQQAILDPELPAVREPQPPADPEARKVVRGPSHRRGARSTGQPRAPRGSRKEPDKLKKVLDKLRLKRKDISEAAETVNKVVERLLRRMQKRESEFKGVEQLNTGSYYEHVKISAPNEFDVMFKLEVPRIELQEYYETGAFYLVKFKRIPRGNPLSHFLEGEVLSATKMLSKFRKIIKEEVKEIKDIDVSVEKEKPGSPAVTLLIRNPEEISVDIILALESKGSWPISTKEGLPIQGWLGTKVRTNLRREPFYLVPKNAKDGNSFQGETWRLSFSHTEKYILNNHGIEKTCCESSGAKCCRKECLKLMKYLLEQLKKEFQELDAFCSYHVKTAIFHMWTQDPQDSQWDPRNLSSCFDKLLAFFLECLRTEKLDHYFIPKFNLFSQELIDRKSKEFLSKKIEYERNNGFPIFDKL
Of the large screens only hits and unclear results are named; the others gave an inactive call; ! = repeats disagree. Cut-off read from the data, not from the text of the source, unless noted: active = inhibition above about 40%; inactive = the rest.

O=C1c2ccccc2C(=O)c2c1ccc(O)c2O	none (no result: mcGAS inh)
O=C(OCC1(O)C(Cl)C=CC(OC(=O)c2ccccc2)C1O)c1ccccc1 (configuration not stated)	mcGAS inh 48
O=C1CSC(=S)N1N=Cc1ccc([N+](=O)[O-])o1	mcGAS inh 59
COc1cc(C=C2C(=O)N(C)C(=O)N(C)C2=O)cc(I)c1O	none
CCN(CC)c1cc(C(C)(C)C)nc(SCc2cccc(C(=O)N3CCN(C)CC3)c2)n1	none
CCOC(=O)N1CCN(c2ccc(/C=C(\C#N)c3nc4ccccc4s3)o2)CC1	none (no result: mcGAS inh)
CC(C)Cn1c(N)c(C(=O)CSc2nccn2C)c(=O)n(C)c1=O	none
N#Cc1c(N)oc2c3c(c(O)cc12)C(=O)c1ccccc1C3=O	hcGAS lum 48 (no result: mcGAS inh)
COc1ccccc1NC(=O)NCc1cccnc1N1CCN(C(C)=O)CC1	none (no result: mcGAS inh)
O=C(c1cccc(F)c1)N(Cc1cccnc1)Cc1nccn1Cc1cccc(C(F)(F)F)c1	none
COc1cccc(C=CC(=O)c2ccc(OC)c(OC)c2)c1	none
Cc1cc(C=C2Sc3ccccc3N2C)cc(C)[n+]1-c1ccccc1	NPYLR7 agonist 76 (no result: mcGAS inh)
COc1ccccc1-c1cnn2c(C)c(C(=O)N3CCCC3C)cnc12 (configuration not stated)	none
Cc1cc(C(=O)Nc2ccn(-c3ccccc3)n2)c(C)o1	none (no result: NPYLR7 agonist)
COc1ccc(-c2[nH]ncc2-c2[nH]cnc2-c2ccccc2)cc1	none
COc1ccc(Cn2cnc3cnc(-c4cc(OC)c(OC)c(OC)c4)cc32)cc1OC	none
Cc1cc(C=C2Sc3ccccc3N2C)cc(C)[n+]1Cc1ccncc1	NPYLR7 agonist 51
CC(=O)Nc1nc(-c2cc3cc(Cl)cc(Cl)c3oc2=O)cs1	none
CCOC(=O)c1c(-c2ccccc2)csc1N=Cc1nc(-c2ccco2)oc1O	NPYLR7 agonist 141
O=C(Nn1c(O)c(C=C2C=Nc3ccccc32)sc1=S)c1ccccc1[N+](=O)[O-]	none
CN1CCC(=C2c3ccccc3C=Cc3ccccc32)CC1	none
COCCCN(Cc1c(C)nn(-c2cccc(F)c2)c1N1CCN(C)CC1)S(=O)(=O)c1ccc(Cl)cc1	none
Cc1cc(O)c(CN2CCCCC2)c2c1C(=O)/C(=C/c1cc3ccccc3o1)O2	NPYLR7 agonist 50.0
CCC(C)[n+]1c(C)cc(C=C2Sc3ccccc3N2CC)cc1C (configuration not stated)	NPYLR7 agonist 78 (no result: mcGAS inh)
Cc1cccc(C2=N/C(=C\c3cc4cc5c6c(c4oc3=O)CCCN6CCC5)C(=O)O2)c1	NPYLR7 agonist 117
CN(C)C(N)=NCCC[C@H](N)C(=O)O	none
Cc1ccc(F)cc1CC(=O)NC1C=CS(=O)(=O)C1 (configuration not stated)	none
O=C1C(=Cc2cccnc2)Sc2ccccc21	mcGAS inh 65
CCc1nc(SCc2ncc(C(C)(C)C)o2)n[nH]1	none (no result: mcGAS inh)
N#Cc1cc(NCC(=O)N2CCN(S(=O)(=O)c3ccc4c(c3)CCC4)CC2)ccc1Cl	none
COc1ccc(CNC(=O)c2sc3nc4c(c(C(F)(F)F)c3c2N)CN(C(C)=O)CC4)cc1	none (no result: mcGAS inh)
FC(F)(F)c1cc(-c2cccs2)nc2ncnn12	NPYLR7 agonist 94.7
CN(C)Cc1c2ccccc2cc2ccccc12	none (no result: mcGAS inh)
Cc1ccc(N=C2NC(=O)/C(=C/c3ccccc3OCC#N)S2)cc1Cl	none (no result: mcGAS inh)
Cc1ccc(/C=C2/Oc3cc(O)ccc3C2=O)s1	NPYLR7 agonist 165.2
O=C(O)C=C1C(=O)Nc2ccccc21	none
CC(C)N(Cc1cnn(C)c1)C(=O)/C=C/c1ccccc1	none (no result: mcGAS inh)
COc1cc(C(=O)C=Cc2cccc(O)c2)ccc1O	mcGAS inh 41
COc1cc(OC)c(OC)cc1C=C1N=C(c2cccc(C)c2)OC1=O	none (no result: mcGAS inh)
BrCc1cc(CBr)c2ccccc2c1	none (no result: mcGAS inh)
CN(C)CCc1cc2c(c3c1ccc1ccccc13)OCO2	hcGAS lum 70, mcGAS inh 56
Clc1cc2c(c(CSc3nnnn3-c3ccccc3)c1)OCOC2	hcGAS lum 72
CN(C)c1ccc(CNc2nccc3c2ncn3C)cc1	none
C=CCNC(=O)NC(=O)CNc1ccc(Br)cc1	none (no result: NPYLR7 agonist, mcGAS inh)
O=C(O)Cc1cc(I)c(Oc2cc(I)c(O)c(I)c2)c(I)c1	hcGAS lum 68, mcGAS inh 94 (no result: NPYLR7 agonist)
C[n+]1ccc(C=CC(=O)c2ccc3cccc4c3c2CC4)cc1	mcGAS inh 61
